Assay results reported in the supplement of paper PMC3484114.
± gives the standard deviation.

test system: OVCAR-3-derived ovarian cancer stem-like cells (spheroids); assay: cell growth relative to untreated control; higher = more growth (less inhibition); settings: 2.29 µM; 96 h
Procedure, shortened: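 Viability of stem-like cells from OVCAR-3 spheroids was assessed with TOX8 resazurin fluorescence at ex 560/em 590 nm. The cells had been trypsin-dissociated, seeded at 50,000 cells/mL in stem cell medium in ultra-low attachment 96-well plates and preincubated 24 h, then treated with compounds at 2.29 uM for 96 h at 37°C, 5% CO2, in 4 replicate wells, with fluorescence read after 4 h. Results were converted to percent growth against untreated wells after blank subtraction and Grubbs outlier removal.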

`COc1ccc(C=CC(=O)Oc2cc(O)cc(O)c2)cc1` and `COc1ccc(NC(=O)C(=O)/C=C(\O)c2ccccc2)cc1` are within error of each other in cell growth: 99.6 ± 16% for the first, 107 ± 46% for the second.

`COc1cc(NC(C)CCCN)c2ncccc2c1` (centres undefined) and `Cc1nc2c(nc1C)C(=O)c1ccccc1C2=O` are within error of each other in cell growth: 56.5 ± 7% for the first, 54.6 ± 6.1% for the second.

Going from `CC(C)CCCCCCCCCCCCC(=O)NCC(=O)NC1C(C)OC(Nc2ncnc3nc[nH]c23)C(O)C1O` (centres undefined) to `NC1=NCN([C@@H]2O[C@H](CO)[C@@H](O)[C@H]2O)C(=O)N1`, the cell growth rises from 17.4 ± 6.2% to 85.8 ± 11%.

First: CN(C)CCCN1c2ccc3ccccc3c2Sc2cccc(Cl)c21
Second: Fc1cccc(Cl)c1C1SCc2nc3ccccc3n21 (centres undefined)
The cell growth of the first is higher: 104 ± 19% for the first, 22.8 ± 9.7% for the second.

Going from `O=C1/C(=C\c2ccccc2)CN(C(=O)/C=C/c2ccccc2)C/C1=C\c1ccccc1` to `C=CC(=O)N1C/C(=C\c2ccccc2)C(=O)/C(=C/c2ccccc2)C1`, the cell growth falls from 74.7 ± 18% to 43.2 ± 6.1%.

`Cc1ccc2[nH]c(O)c(N=Nc3ccccc3[N+](=O)[O-])c2c1` and `Cc1cc2c(cc1C)[n+](=O)c(C(=O)/C=C/c1ccccc1[N+](=O)[O-])c(C)n2[O-]` are within error of each other in cell growth: 108 ± 15% for the first, 123 ± 66% for the second.

`O=C(NC1=C(Cl)C(=O)c2ccccc2C1=O)C(=O)C(C(=O)c1ccc2ccccc2c1)C1OC(=O)c2ccccc21` (centres undefined) and `O=C(O)c1ccccc1-c1ccccc1C(=O)Nc1ccc2c(c1)Cc1ccccc1-2` are within error of each other in cell growth: 89.6 ± 20% for the first, 80.8 ± 29% for the second.

`COc1ccc(N=Cc2ccc(N(CCC#N)S(=O)(=O)c3ccccc3)cc2C)cc1` and `COc1ccc(/C=C2\N=C(c3ccccc3)OC2=O)c(OCc2ccccc2)c1` are within error of each other in cell growth: 80.6 ± 28% for the first, 69.7 ± 24% for the second.

Compared with `COc1ccc2nc3cc([N+](=O)[O-])ccc3c(NNc3ccccc3)c2c1`, `O=[N+]([O-])c1cccc2nc3ccccc3c(NCCCNc3c4ccccc4nc4cccc([N+](=O)[O-])c34)c12` is lower in cell growth: 76.2 ± 22% for the first, 10.8 ± 2.9% for the second.

Compared with `COc1cc2c(c(OC)c1OC)-c1ccc(OC)c(=O)cc1[C@@H](NC(=O)c1ccccc1)CC2`, `CC[n+]1c(-c2ccccc2)c2cc(N)ccc2c2ccc(N)cc21` is lower in cell growth: 30.8 ± 5.6% for the first, 15 ± 9.7% for the second.

First: CC(=O)OC[C@H]1O[C@@H](NC(=O)N(CCCl)N=O)[C@H](OC(C)=O)[C@@H](OC(C)=O)[C@@H]1OC(C)=O
Second: COc1cccc2c1C(=O)c1c(O)c3c(c(O)c1C2=O)C[C@@](O)(C(C)=O)C[C@@H]3O[C@@H]1C[C@@H](N(C)C)[C@@H](O)[C@@H](C)O1
The cell growth of the first is higher: 115 ± 15% for the first, 26.5 ± 25% for the second.

`Clc1ccccc1C(c1ccccc1)(c1ccccc1)n1ccnc1` and `O=C1C(=O)c2ccccc2C(O)=C1CCCc1ccc(Oc2ccccc2)cc1` are within error of each other in cell growth: 106 ± 13% for the first, 87.1 ± 37% for the second.

`CCCN(CCC)C(=S)Sc1nc(C)nc(N2CCN(c3nc(C)nc(SC(=S)N(CCC)CCC)c3[N+](=O)[O-])CC2)c1[N+](=O)[O-]` and `COc1cc2oc(=O)cc(C)c2cc1[N+](=O)[O-]` are within error of each other in cell growth: 107 ± 22% for the first, 137 ± 45% for the second.

`COC1C(O)=C2C(=O)OC(C)(O)/C=C/C=C\C=C/C=C/C(c3ccccc3)NC(=O)/C=C/C=C/C=C/C=C/C2(C)C1O` (centres undefined) and `N#CC1CC(c2ccccc2)Nc2cc(Cl)ccc2N1` (centres undefined) are within error of each other in cell growth: 71.7 ± 31% for the first, 80.4 ± 20% for the second.

Compared with `CCOC(C)C(C=NNC(N)=S)=NNC(N)=S` (centres undefined), `COc1cccc(/C=N\NC(=O)C(C)SC(C)C(=O)N/N=C/c2cccc(OC)c2)c1` (centres undefined) is higher in cell growth: 23 ± 5.7% for the first, 100 ± 33% for the second.

Compared with `CC(CN1CC(=O)NC(=O)C1)N1CC(=O)NC(=O)C1` (centres undefined), `C[C@]12C=CC(=O)C=C1[C@@H](F)C[C@H]1[C@@H]3CC[C@](O)(C(=O)CO)[C@@]3(C)C[C@H](O)[C@@]12F` is lower in cell growth: 221 ± 43% for the first, 80 ± 22% for the second.

First: O=c1[nH]c(=O)n(C2OC(CO)C(O)C2O)cc1F (centres undefined)
Second: CC1C(Oc2c(-c3ccc(O)c(O)c3)oc3c(O)cc(O)cc3c2=O)OC(O)C(O)C1O (centres undefined)
The cell growth of the first is lower: 19.2 ± 4.6% for the first, 77.6 ± 18% for the second.

Going from `C[C@@H]1C[C@H]2OC(=O)[C@@]3(C)CCC[C@@](C)([C@@H]23)[C@@]1(O)CCc1ccoc1` to `CC1=C2C(=CO[C@H](C)[C@H]2C)C(=O)C(C(=O)O)=C1O`, the cell growth rises from 59.6 ± 12% to 112 ± 18%.

First: O=S(=O)(O)SC/C=C/CSS(=O)(=O)O
Second: CCN(CC)C(=S)S
The cell growth of the first is higher: 143 ± 16% for the first, 61.6 ± 19% for the second.

In the case of `NC1(C(=O)O)CCCC1`, the cell growth is reported as 84.9 ± 15%.
